Laboratory results from paper PMC4336329 (PLoS ONE, 2015).
The whole screen tested about 310,000 compounds, of which about 14,000 (4.5%) showed an effect of 50% or more. The effect is printed as a negative number. Only a selection was taken, and strong results are over-represented in it overall.

What follows are compounds tested against human ether-à-go-go-related gene (hERG) potassium channel (human, UniProt Q12809) (assay: primary screen, population patch clamp on CHO cells stably expressing hERG; higher = less effect of the substance).
human ether-à-go-go-related gene (hERG) potassium channel, sequence (Q12809 whole entry, looked up): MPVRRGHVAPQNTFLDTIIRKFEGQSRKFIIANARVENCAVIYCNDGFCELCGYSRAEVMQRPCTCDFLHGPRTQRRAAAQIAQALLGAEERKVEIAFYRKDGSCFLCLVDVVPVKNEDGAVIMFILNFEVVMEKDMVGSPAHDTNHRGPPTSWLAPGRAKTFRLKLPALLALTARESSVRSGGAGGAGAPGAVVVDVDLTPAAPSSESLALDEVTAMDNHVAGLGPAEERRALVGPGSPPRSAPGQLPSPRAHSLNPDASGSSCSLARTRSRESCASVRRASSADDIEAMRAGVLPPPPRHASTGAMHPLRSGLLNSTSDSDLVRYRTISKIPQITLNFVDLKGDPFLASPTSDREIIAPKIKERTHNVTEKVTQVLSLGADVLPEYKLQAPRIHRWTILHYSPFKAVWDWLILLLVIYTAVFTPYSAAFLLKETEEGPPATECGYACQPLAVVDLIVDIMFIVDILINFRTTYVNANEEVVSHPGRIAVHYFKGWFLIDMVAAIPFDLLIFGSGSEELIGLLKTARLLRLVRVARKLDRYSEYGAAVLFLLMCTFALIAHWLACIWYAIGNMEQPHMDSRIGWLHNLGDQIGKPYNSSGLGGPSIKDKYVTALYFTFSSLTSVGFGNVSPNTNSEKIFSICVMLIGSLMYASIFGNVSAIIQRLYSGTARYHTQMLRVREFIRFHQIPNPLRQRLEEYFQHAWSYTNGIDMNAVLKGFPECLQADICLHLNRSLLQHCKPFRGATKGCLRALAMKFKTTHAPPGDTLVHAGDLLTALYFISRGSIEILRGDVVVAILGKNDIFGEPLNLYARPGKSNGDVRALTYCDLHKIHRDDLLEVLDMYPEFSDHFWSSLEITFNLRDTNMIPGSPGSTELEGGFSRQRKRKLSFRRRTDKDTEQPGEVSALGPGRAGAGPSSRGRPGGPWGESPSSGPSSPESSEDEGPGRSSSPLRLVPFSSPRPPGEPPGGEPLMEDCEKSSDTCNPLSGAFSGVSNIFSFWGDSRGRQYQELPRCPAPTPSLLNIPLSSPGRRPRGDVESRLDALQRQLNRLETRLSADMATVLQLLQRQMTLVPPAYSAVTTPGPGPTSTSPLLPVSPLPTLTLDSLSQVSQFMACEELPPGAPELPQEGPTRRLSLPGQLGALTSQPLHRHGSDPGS
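Also: peak tail current of the secondary pulse compared with the same well before compound.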

SMILES | hERG current change (%, negative = inhibition) at 10uM [%]
CC(C)=CCOc1ccc2ccc(=O)oc2c1 | -12.9
O=C(c1ccc([N+](=O)[O-])cc1)N1CCC(Cc2ccccc2)CC1 | -73.4
Cc1ccc(N=Nc2c(O)[nH]c(=O)[nH]c2=O)c([N+](=O)[O-])c1 | -5.68
O=C(COC(=O)CNC(=O)c1ccco1)Nc1ccccc1OC(F)F | 11.6
Cc1ccc(N2C(=O)[C@@H]3Cc4ccccc4CN3C2=O)cc1 | -3.34
CCCC(=O)Nc1nnc(CC(=O)N2CCCC2)s1 | 7.72
CCn1cc(CN2CCCC(C(=O)c3cccc(OC)c3)C2)c(C)n1 (stereo not shown) | -21.3
C(=N\Nc1nc(-c2ccccn2)nc2ccccc12)/c1ccccc1 | 12.3
O=C(CSc1ccccc1)Nc1cccc(S(=O)(=O)N2CCOCC2)c1 | -25.4
Cc1ccc(-c2nn3nnnc3c3ccccc23)cc1 | 14.3
COC(=O)C1CCN(Cc2cn(Cc3ccccc3)nc2-c2cc3ccccc3o2)CC1 | -75.9
O=C1CC(=O)C(n2cncn2)C(c2ccc(Cl)cc2Cl)C1 (stereo not shown) | 7.83
O=C(CSc1nc2ccccc2c(=O)n1Cc1ccc(C(=O)NC2CC2)cc1)NCc1ccco1 | -51.5
CC(C)c1cccc(C(C)C)c1OC(=O)[C@H]1OC(C(C)(C)C)=C[C@@H]1c1ccccc1 | -6.97
O=C(NCc1ccccc1)C1CCCN(S(=O)(=O)c2ccc(-n3cnnn3)cc2)C1 (stereo not shown) | 2.94
Cc1cc(=O)nc2c3ccccc3n(CC(=O)Nc3ccccc3Br)n12 | -7.45
Cc1oc(-c2ccc(F)cc2F)nc1CN1C[C@@H]2C[C@@H](C1)c1cccc(=O)n1C2 | -74.4
CC(=O)c1ccc(O)c(CSC2=NCCS2)c1 | 19.8
COc1ccc(CCN(C)C/C=C/c2ccccc2[N+](=O)[O-])cc1OC | -70.8
C/C(=N/NC(=O)CN1CCN(S(=O)(=O)c2ccc(C)cc2)CC1)c1ccco1 | -53.7

SMILES | hERG current change (%, negative = inhibition) at 10uM [%]
c1ccc(CCn2nnnc2CN2CCC(n3nnc4ccccc43)CC2)cc1 | -36.4
Cc1ccc(NC2=NCC(=O)N2Cc2ccc3c(c2)OCO3)c(C)c1 | -1.91
Nc1[nH]n2c(=O)c3c(nc2c1N=Nc1ccc(Cl)cc1)CCCC3 | -8.56
O=C(CCNS(=O)(=O)c1cccc2nsnc12)N1CCN(c2ccccn2)CC1 | -24
Cc1cccc(NC(=S)N2CCN(Cc3ccccc3)CC2)c1C | -13.2
COc1ccc(C2/C=C\CN(CC3CC3)CC(=O)N2Cc2ccc(F)cc2)cc1 (stereo not shown) | -21
C/C(=N\N=C1\NC(=O)CC(C(=O)O)S1)c1ccc(F)cc1 (stereo not shown) | 0.193
COCCCNC(=O)CNC(=O)c1nn(-c2ccc(OC)c(Cl)c2)c(=O)c2ccccc12 | 8.9
COc1ccccc1C(CNC(=O)CSc1ccc2ccccc2c1)N(C)C (stereo not shown) | -34.9
O=C(NCCN1CCN(S(=O)(=O)c2ccc([N+](=O)[O-])cc2)CC1)C(=O)Nc1ccccc1 | 13.5
CN(C)CCNC(=O)c1cc(Br)ccc1Cl | 3.14
CCOC(=O)C1CCN(S(=O)(=O)c2cccc(-c3cn4cc(Cl)ccc4n3)c2)CC1 | -58
O=C(COc1cccc2cccnc12)Nc1ccccc1N1CCOCC1 | -37.7
Cc1ccc(CSCCNC(=O)CSCc2ccc([N+](=O)[O-])cc2)cc1 | -71.4
CCOCCCNCc1cccc(OC)c1.O=C(O)C(=O)O | 3.11
COc1cc(C)c(CN2CCC(n3nccc3NC(=O)C3CCOC3)CC2)cc1C (stereo not shown) | -18.2
CN(C(=O)COC(=O)c1cc(F)c(F)cc1Cl)c1ccccc1 | 0.987
CC(=O)Nc1cc2c(cc1NC(=O)Cn1nc(-c3ccccc3)ccc1=O)OCCO2 | 11.9
CC(=O)c1ccc(S(=O)(=O)N2CCC3(CC2)CC(=O)c2ccccc2O3)cc1 | -42.6
CC1CCC(N2CCN(C(=O)COc3ccccc3)CC2)CC1.O=C(O)C(=O)O (stereo not shown) | -31.4

SMILES | hERG current change (%, negative = inhibition) at 10uM [%]
Cn1c(O)c(C=Nc2ccccc2Sc2ccccc2)c(=O)n(C)c1=O | 16.4
Clc1cccc(NCc2nnc(SCc3ccccc3)o2)c1 | 3.21
Cc1cccc(N(CC(O)CN2CCOCC2)S(=O)(=O)c2ccccc2)c1 (stereo not shown) | -1.7
CC1CCCC(C)N1CCNC(=O)CCn1nc(-c2ccccc2)ccc1=O (stereo not shown) | -46.8
O=C(Nc1ccccc1OC(F)F)c1ccc(Br)o1 | -20.9
Cc1cc(C)n2c3c(c(C#N)c2n1)CC(C)(C)OC3 | 2.81
Cc1ccc2nc(C)c3c(c2c1)N(c1ccc(F)cc1)CC3 | -92.2
Cc1cc(=O)[nH]c(COc2ccccc2)n1 | 17.2
CS(=O)(=O)c1ccc(C(=O)N2CCN(Cc3ccccc3)CC2)cc1 | -55
CC(C(=O)NCc1ccc2c(c1)OCO2)N1c2cccc3cccc(c23)S1(=O)=O (stereo not shown) | -22.7
Cc1ccc(C(=O)CSc2ccccc2C(=O)O)cc1 | 16.9
O=C(Nc1ccc2c(c1)OCCO2)C1CCCN(S(=O)(=O)c2cccc3nsnc23)C1 (stereo not shown) | 4.93
CC(C)Oc1ccc(OCCCN2CCCCCC2)cc1.O=C(O)C(=O)O | -54.8
S=C(Nc1ccc(Oc2ccc(NC(=S)NC3CCCCC3)cc2)cc1)NC1CCCCC1 | 17.6
COc1cc(OC)c(NC2=NCCCCC2)cc1Cl | -0.664
CCOC(=O)C1=C(C)NC(=O)NC1 | -3.56
Cc1ccc(CN(Cc2cc3cc(C)ccc3[nH]c2=O)C(=O)N2CCOCC2)cc1 | -13.2
CSC1=N/C(=C/c2ccc(-n3cncn3)cc2)C(=O)N1 | 6.6
